PubChem BioAssay AID1159580 (chemical genetic matrix, 2015)
Where “and” joins values, the source holds several entries; their conditions need not be identical. Equal values may be shown once. The campaign covered roughly 5,500 compounds. About 2,000 (36%) were called active. Not shown: some 18% with an inconclusive outcome. Rule as the data show it: active = normalized growth mostly below about 0.91 (no sharp cut-off); inconclusive = no clear call, values can overlap the other calls; inactive = mostly above about 0.92. This is one part of the list.

Assay: chemical genetic growth profiling, strain panel (AID 1159580);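 also: tested at 20 µM; growth read once vehicle control cultures reached saturation at 30 °C; 1 = growth at the plate median or of vehicle wells; lower values mean less growth of the strain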
Settings: S. cerevisiae deletion strains, growth OD

Measured: normalized growth

Cn1c(=O)c2[nH]c(C3CCCC3)nc2n(C)c1=O
inactive: locus YAL013W, strain DEP1, stronger effect = lower value 1.01 | locus YAL021C, strain ccr4, stronger effect = lower value 0.989 | locus YAL026C, strain drs2, stronger effect = lower value 0.997 | locus YAL030W, strain snc1, stronger effect = lower value 0.99 | locus YAL040C, strain CLN3, stronger effect = lower value 0.977 | locus YBL061C, strain skt5, stronger effect = lower value 0.996 | locus YBR009C, strain hhf1, stronger effect = lower value 0.99 | locus YBR021W, strain FUR4, stronger effect = lower value 1.02 | locus YBR023C, strain chs3, stronger effect = lower value 0.996 | locus YBR171W, strain sec66, stronger effect = lower value 1.01 | locus YBR229C, strain ROT2, stronger effect = lower value 1.01 | locus YBR231C, strain swc5, stronger effect = lower value 0.997 | locus YBR279W, strain paf1, stronger effect = lower value 0.992 | locus YCL011C, strain gbp2, stronger effect = lower value 0.999 | locus YCL016C, strain dcc1, stronger effect = lower value 0.992 | locus YCL029C, strain bik1, stronger effect = lower value 0.994 | locus YCL061C, strain MRC1 (second series), stronger effect = lower value 0.985 | locus YCL061C, strain MRC1, stronger effect = lower value 0.993 | locus YCL069W, strain vba3, stronger effect = lower value 0.992 | locus YCR088W, strain abp1, stronger effect = lower value 1 | locus YDL005C, strain med2, stronger effect = lower value 0.982 | locus YDL035C, strain GPR1, stronger effect = lower value 1.01 | locus YDL040C, strain nat1, stronger effect = lower value 0.998 | locus YDL074C, strain BRE1, stronger effect = lower value 1.03 | locus YDL101C, strain DUN1, stronger effect = lower value 1.02 | locus YDL134C, strain PPH21, stronger effect = lower value 1.01 | locus YDL185W, strain tfp1, stronger effect = lower value 1.01 | locus YDL192W, strain arf1, stronger effect = lower value 1 | locus YDR001C, strain nth1, stronger effect = lower value 1 | locus YDR069C, strain doa4, stronger effect = lower value 0.979 | locus YDR101C, strain arx1, stronger effect = lower value 0.985 | locus YDR137W, strain rgp1, stronger effect = lower value 1 | locus YDR150W, strain NUM1, stronger effect = lower value 1.02 and 0.999 | locus YDR159W, strain sac3, stronger effect = lower value 0.989 | locus YDR162C, strain NBP2, stronger effect = lower value 1.02 | locus YDR195W, strain ref2 0.944 | locus YDR297W, strain sur2, stronger effect = lower value 0.991 | locus YDR318W, strain mcm21, stronger effect = lower value 0.986 | locus YDR334W, strain swr1, stronger effect = lower value 0.997 | locus YDR335W, strain msn5, stronger effect = lower value 0.995 | locus YDR363W, strain ESC2, stronger effect = lower value 1.03 | locus YDR388W, stronger effect = lower value 0.995 | locus YDR392W, strain spt3, stronger effect = lower value 0.85 | locus YDR502C, strain sam2, stronger effect = lower value 1.01 | locus YEL003W, strain gim4, stronger effect = lower value 1 | locus YEL037C, strain rad23, stronger effect = lower value 1 | locus YEL061C, strain CIN8 (second series), stronger effect = lower value 1.01 | locus YEL061C, strain CIN8, stronger effect = lower value 1.01 | locus YER002W, strain NOP16, stronger effect = lower value 0.944 | locus YER015W, strain faa2, stronger effect = lower value 0.994 | locus YER016W, strain bim1, stronger effect = lower value 0.99 | locus YER110C, stronger effect = lower value 0.991 | locus YER111C, strain swi4, stronger effect = lower value 0.998 | locus YER155C, strain BEM2 (second series), stronger effect = lower value 0.961 | locus YER155C, strain BEM2, stronger effect = lower value 1.01 | locus YER167W, strain BCK2, stronger effect = lower value 1.01 | locus YFR010W, strain ubp6, stronger effect = lower value 1 | locus YGL078C, strain dbp3, stronger effect = lower value 1 | locus YGL086W, strain mad1, stronger effect = lower value 0.997 | locus YGL167C, strain pmr1, stronger effect = lower value 0.984 | locus YGL173C, strain kem1, stronger effect = lower value 0.997 | locus YGL227W, strain vid30, stronger effect = lower value 0.991 | locus YGL240W, strain doc1, stronger effect = lower value 0.981 | locus YGL248W, strain PDE1, stronger effect = lower value 1.02 | locus YGL253W, strain hxk2, stronger effect = lower value 1.01 | locus YGR078C, strain PAC10, stronger effect = lower value 1.01 | locus YGR135W, strain pre9, stronger effect = lower value 0.982 | locus YGR229C, strain SMI1, stronger effect = lower value 1.02 and 1.04 | locus YGR252W, strain gcn5, stronger effect = lower value 0.904 | locus YHR013C, strain ard1, stronger effect = lower value 0.953 | locus YHR027C, strain rpn1, stronger effect = lower value 0.991 | locus YHR030C, strain SLT2, stronger effect = lower value 1.01 and 0.978 | locus YHR079C, strain IRE1 (second series), stronger effect = lower value 0.994 | locus YHR079C, strain IRE1, stronger effect = lower value 0.991 | locus YHR094C, strain hxt1, stronger effect = lower value 1 | locus YHR129C, strain ARP1, stronger effect = lower value 1.01 | locus YHR142W, strain chs7, stronger effect = lower value 1 | locus YHR200W, strain rpn10, stronger effect = lower value 1.01 | locus YIL066C, strain RNR3, stronger effect = lower value 1 | locus YIL073C, strain SPO22, stronger effect = lower value 1 | locus YIL125W, strain kgd1, stronger effect = lower value 0.995 | locus YIR030C, strain dcg1, stronger effect = lower value 1 | locus YJL092W, strain hpr5, stronger effect = lower value 1.01 | locus YJL095W, strain BCK1 (second series), stronger effect = lower value 0.992 | locus YJL095W, strain BCK1, stronger effect = lower value 1 and 0.974 | locus YJL115W, strain asf1, stronger effect = lower value 0.987 | locus YJL129C, strain trk1, stronger effect = lower value 0.974 | locus YJL134W, strain LCB3, stronger effect = lower value 1.01 | locus YJL154C, strain vps35, stronger effect = lower value 0.995 | locus YJL164C, strain tpk1, stronger effect = lower value 0.987 | locus YJL166W, strain qcr8, stronger effect = lower value 0.984 | locus YJL168C, strain set2, stronger effect = lower value 1 | locus YJL187C, strain SWE1 (second series), stronger effect = lower value 1.01 | locus YJL187C, strain SWE1, stronger effect = lower value 0.99 | locus YJR043C, strain POL32, stronger effect = lower value 0.992 | locus YJR066W, strain TOR1, stronger effect = lower value 0.96
